Rows were chosen to be rich in hits. Some 2.2% of all compounds tested hit in one or more screens of this group.
LGR2 antag – inhibitors of bursicon-induced Drosophila LGR2 receptor cAMP signaling | 0.35% of 380,000 active | HEK293 LGR2, CRE-luciferase, bursicon-stimulated, 4 h | inhibition, % at 9.99 µM;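 active = drop in luminescence signal, shown as inhibition above about 50% in the replicate tests, limit read from the data, passing the limit was not always enough; inconclusive = probably only some replicates passing the limit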;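 note: agonist challenge used bursicon conditioned medium at about half maximal strength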
TRPM1 prom inh – inhibitors of MITF-driven TRPM1 promoter in melanoma cells. 0.83% of 330,000 active. SK-MEL-5 TRPM1 promoter luciferase, 24 h. inhibition, % at 12.5 µM. AID 488899;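 active = mean inhibition across replicates of 60% or more, whatever share of single replicates reaches that level; inconclusive = some that reach 60%, reason not given; inactive = mean inhibition across replicates below 60%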
Shn3 3UTR inh – Schnurri-3 reporter inhibition in Clone20 osteoblasts; Clone20 osteoblast Shn3 3'UTR firefly luciferase, 24 h; inhibition, % at 12.5 µM; 0.52% of 360,000 active; AID 588674;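 active = mean inhibition of at least 75% with every replicate also reaching 75%; inconclusive = mean inhibition at least 75% but some replicate below; inactive = mean inhibition below 75%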;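 note: 0% = median of neutral control wells and 100% = pilot-screen positive control compound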
PAX8 inh HTS – PAX8 transcriptional activity inhibition; RMG-I TPO-luciferase reporter, SteadyGlo, 24 h; inhibition, % at 12.6 µM; 1.2% of 360,000 active; AID 652154;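 active = mean replicate inhibition at least 60% with every replicate also reaching 60%; inconclusive = only one of the two criteria is met; inactive = mean below 60% and not all replicates reaching 60%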;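 note: luciferase light reporting Pax8 driven TPO promoter activity; plate controls were median of neutral control wells for no effect and mitoxantrone controls for full effect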
LMP1 NFkB inh – Epstein-Barr LMP1 NF-kappaB reporter inhibition; LMP1-induced NF-kappaB luciferase reporter cells, luminescence; inhibition, % at 12.5 µM; 0.69% of 350,000 active; AID 504558; in the data active = inhibition above about 41%; inconclusive = no clear call, values can overlap the other calls;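 note: 0% = neutral control wells and 100% = reference inhibitor control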
EWS-Fli inh – inhibitors of EWS/Fli oncoprotein transcriptional activity | A673 NR0B1-luciferase reporter, viability-normalised | inhibition, % at 12.6 µM | 0.67% of 350,000 active;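 active = mean inhibition of at least 50% after viability correction, with every replicate also passing that limit; inconclusive = mean reaches 50% but only one of two replicates passes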;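 note: firefly luciferase signal divided by Alamar Blue viability fluorescence both relative to DMSO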
Starred values were filed as active, the others as inactive; ? = inconclusive; nt = no result given; ! = a repeat was not active.

SMILES	LGR2 antag	TRPM1 prom inh	Shn3 3UTR inh	PAX8 inh HTS	LMP1 NFkB inh	EWS-Fli inh
COC(=O)[C@H](C)NC(=O)Nc1cccc(C)c1	6	14	2	nt	49*	nt
O=C(N/N=C/c1cccnc1)c1cccc(Br)c1	-12	-4	-15	0	11	-17
CCOc1ccc(NC(=S)NNc2ccnc3cc(Cl)ccc23)cc1	0	26	53	11	6	7
CC1CCCN(c2ncnc3c2cnn3-c2ccccc2)C1 (configuration not stated)	84*	41	25	25	20	69*
Cc1nn(-c2ccccc2)c(Cl)c1C(=O)NCCCCNC(=O)c1c(C)nn(-c2ccccc2)c1Cl	nt	6	-32	nt	61*	nt
CN(C)C(=O)C[C@@H]1C=C[C@@H](NC(=O)NC2CCCCC2)[C@H](CO)O1	14	nt	nt	0	nt	-3
COCCNC(=O)CN(C(=O)CCC(=O)Nc1ccccn1)c1ccc(F)cc1	nt	3	-16	nt	-4	nt
COC(=O)[C@@]12C[C@@H](CC(=O)N3CCN(C(=O)c4ccco4)CC3)C(=O)N(Cc3ccco3)C1=CCC(C)(C)C2	-10	nt	nt	87*	nt	0
Nc1nc(Sc2ccc([N+](=O)[O-])c3nonc23)c2[nH]cnc2n1	nt	82*	39	97*	3	27
COc1ccc(NC(=O)Nc2ccc3c(c2)C(=O)N([C@@H](C)CO)C[C@@H](C)[C@@H](CN(C)Cc2ccc(C(=O)O)cc2)OCCCC[C@@H](C)O3)cc1	1	nt	nt	2	nt	-5
CCS(=O)(=O)NCC[C@@H]1CC[C@@H](NC(=O)Cc2ccccn2)[C@H](CO)O1	-8	nt	nt	24	nt	3
COc1cccc(/C=N\NC(=O)c2ccc(Cn3cc(Br)c([N+](=O)[O-])n3)o2)c1O	-18	49	89*	15	15	8
CNS(=O)(=O)c1cccc(C(=O)OCC(=O)c2ccc3c(c2)OCCO3)c1	13	5	-5	25	43*	36
NS(=O)(=O)c1ccc(Sc2nc3ccccc3s2)c([N+](=O)[O-])c1	nt	-8	nt	78*	70*	25
COCCCNc1cc(C)nc2ccccc12	-9	0	-5	nt	2	nt
NC(=S)NN=Cc1nccc2c(C(F)(F)F)cccc12	16	nt	81	73*	62*	10
CC(C)CC#Cc1ccc2c(c1)O[C@H](CN(C)S(=O)(=O)c1cccc(F)c1)[C@H](C)CN([C@H](C)CO)S2(=O)=O	20	nt	nt	nt	nt	9
Cc1ccccc1NC(=O)COC(=O)c1ccc(S(C)(=O)=O)c([N+](=O)[O-])c1	1	19	0	?	6	10
O=C(C[C@H]1C[C@@H]2c3cc(NC(=O)CC4CC4)ccc3O[C@@H]2[C@@H](CO)O1)NCC(F)(F)F	17	nt	nt	-12	nt	-3
Oc1c(CN2CCN(c3ccccc3)CC2)cc(Br)c2cccnc12	15	87*	92*	85*	59*	-4
CCOc1ccc(Nc2nc(N)c3ccccc3n2)cc1	96*	36	-6	42	53*	69*
C[C@@H]1CN([C@H](C)CO)C(=O)c2cc(NC(=O)Nc3ccc(F)cc3)ccc2O[C@@H](C)CCCCO[C@H]1CN(C)S(=O)(=O)c1cccs1	7	nt	36	68*!	5	31
COCc1nc2ccccc2n1Cc1cccc(C)c1	nt	2	-5	-8	-1	nt
Cc1ccc(S(=O)(=O)CC(CN2CCOCC2)N2CCOCC2)cc1 (configuration not stated)	4	16	-16	5	0	5
C#CCOCCOCCOCCNc1nc(N2CCOCC2)nc(N2CCN(C(=O)CCCCCCCCCCNC(=O)[C@@H]([C@H](C)CC)n3cc(CCCCCN)nn3)CC2)n1	3	19	2	-2	-3	9
SMILES	LGR2 antag	TRPM1 prom inh	Shn3 3UTR inh	PAX8 inh HTS	LMP1 NFkB inh	EWS-Fli inh
O=C(C[C@H]1C=C[C@@H](NC(=O)c2cccc(F)c2)[C@@H](CO)O1)NCCN1CCCC1	11	nt	nt	-18	nt	5
O=C(NC(Cc1c[nH]c2ccccc12)C(=O)O)c1cccs1 (configuration not stated)	-5	10	-32	17	-8	-3
Cc1cccc(CN2CCc3c([nH]c4ccccc34)C2)c1	7	18	-2	-3	13	6
O=C(C[C@@H]1CC[C@@H](NC(=O)C2CCOCC2)[C@H](CO)O1)NCc1ccncc1	-5	nt	nt	nt	nt	-5
COc1cccc(/C=N/Nc2ccc(C(=O)O)cc2)c1O	nt	105*	92*	108*	83*	-11
COC(=O)[C@@]1(Cc2ccccc2)N=C(c2ccc(OCCCO)cc2)O[C@H]1c1ccccc1	nt	nt	nt	9	nt	-12
N=C(N)SCc1cn(-c2ccccc2)nc1-c1ccc(Br)cc1	100*	59	?	32	-44	34
COc1cc(C(=O)OCC(=O)c2c[nH]c3ccccc23)ccc1OCC(=O)N1CCOCC1	nt	9	-8	13	9	nt
C[C@H]1CN([C@@H](C)CO)C(=O)c2cc(/C=C/c3ccccc3)cnc2O[C@@H]1CN(C)S(=O)(=O)c1ccccc1	16	nt	nt	nt	nt	16
CCN(CC)C(=O)[C@H]1C[C@H](CC(=O)NCc2cccc(C(F)(F)F)c2)C(=O)N2CCc3c([nH]c4ccc(Cl)cc34)[C@]12C	24	21	5	76*	-2	22
COc1ccc(-c2noc(CCCCC(=O)N3CCN(c4cc(C)ccc4C)CC3)n2)cc1	26	53	92*	41	37	44
Cc1sc(NC(=O)c2ccco2)nc1-c1ccc2c(c1)CC(C)N2C(=O)C1CC1 (configuration not stated)	-14	16	63	nt	43*	-16
CCOc1ccc(C(=O)C(CCC(CN(C)C)C(=O)c2ccc(OCC)cc2)CN(C)C)cc1 (configuration not stated)	37	103*	98*	112*	67*	nt
COc1ccc(NC(=O)C2CCCN(S(=O)(=O)c3cccc4nonc34)C2)c(OC)c1 (configuration not stated)	nt	-2	-5	-6	63*	-10
Cc1ccc(S(=O)(=O)N(C)C[C@H]2Oc3ccc(NC(=O)CCCN(C)C)cc3CC(=O)N([C@@H](C)CO)C[C@@H]2C)cc1	2	nt	nt	8	nt	-6
CCOC(=O)c1sc(Nc2nc(C)cc(C)n2)nc1C	5	33	10	33	13	54*
O=C(C[C@@H]1CC[C@@H]2[C@H](COC[C@@H](O)CN2S(=O)(=O)c2ccccc2)O1)NCCN1CCCC1	-6	nt	nt	-6	nt	-6
O=S(=O)(N[C@H]1CC[C@@H](CCn2cc(C3CC3)nn2)O[C@@H]1CO)c1ccc(Cl)cc1	2	nt	nt	4	nt	-1
CS(=O)(=O)Nc1ccc2c(c1)[C@@H]1C[C@@H](CC(=O)NCc3ccc(-c4ccccc4)cc3)O[C@@H](CO)[C@@H]1O2	8	nt	nt	82*	nt	57*
O=C(N/C(=C/c1ccccc1Cl)C(=O)N1CCOCC1)c1ccccc1	1	-3	79	-7	67*	-1
O=C(NC1CCCCCCC1)c1cc(F)c(F)cc1Cl	-27	-67	-44	-117	-17	-93

Screening results from PubChem BioAssay.
